# Reference: publication PMC5540273 (PLoS ONE, 2017)
# How the values were obtained:
# [1] = tested on: T1, MEK5
# T1 construct: gene MAP2K5
# [2] = tested on: MUSK
# [3] = tested on: MTOR
# [4] = tested on: MKNK2
# [5] = tested on: T2, MINK
# T2 construct: gene MINK1
# [6] = tested on: MST1R
# [7] = tested on: MYLK2
# [8] = tested on: T3, MEK2
# T3 construct: gene MAP2K2
# [9] = tested on: MKNK1
# 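Also: kd values determined as follow-up on hits from a single-replicate KINOMEscan panel screen.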
smiles,measurement,setting,value
COc1cc2ncn(-c3cc(OCc4ccncc4)c(C(N)=O)s3)c2cc1OC [GSK336313],Kd,[1],0.67 µM
same,Kd,[2],> 10 µM
COc1ccc(-c2cc3c(C)nc(N)nc3n([C@H]3CC[C@H](O)CC3)c2=O)cn1,Kd,[3],0.0048 µM
COc1cc2ncn(-c3cc(OCc4ccc(S(C)(=O)=O)cc4)c(C(N)=O)s3)c2cc1OC [GW869979],Kd,[1],0.47 µM
COc1cc2nccc(Nc3ccc(OCc4ccc(NC(C)=O)cc4)cc3)c2cc1OC.Cl [GW440135],Kd,[1],0.052 µM
COc1ccc(-c2cc3c(C)nc(N)nc3n([C@H]3CC[C@H](OCCO)CC3)c2=O)cn1,Kd,[3],0.0033 µM
Nc1n[nH]c2ncc(-c3ccccc3)cc12 [SB-517081],Kd,[1],0.66 µM
same,Kd,[4],0.26 µM
Nc1nc(-c2ccccc2F)c(-c2ccnc3ccccc23)s1 [GW560459],Kd,[5],1.7 µM
COc1cc2ncn(-c3cc(OCCCc4ccccc4)c(C(N)=O)s3)c2cc1OC [GSK205189],Kd,[1],0.28 µM
Cc1ccc(Oc2ccc(Nc3ncnc4cc[nH]c34)cc2C)cn1,Kd,[1],0.009 µM
O=C(Nc1n[nH]c2nc(-c3ccccc3)c(Br)cc12)C1CC1 [SB-708998],Kd,[6],> 10 µM
same,Kd,[7],0.06 µM
Nc1nccc2scc(-c3ccc4c(c3)CCN4C(=O)Cc3ccccc3)c12 [GSK2576924],Kd,[1],0.53 µM
Cn1c(=O)c(F)c(Nc2ccc(I)cc2F)c2c(=O)n(OC[C@H](O)CO)cnc21,Kd,[8],0.2 µM
O=C(Nc1n[nH]c2nc(-c3ccccc3)c(Cl)cc12)C1CC1 [SB-734909],Kd,[7],0.15 µM
Cc1cccc(-c2nc(Nc3ccc4c(cnn4C)c3)c3ccccc3n2)n1 [GW876731],Kd,[9],> 10 µM
